Source: PubChem BioAssay (EPA / NIEHS)
Results filed as inconclusive are left out. Calls of active or inactive are those of the source. How the source made its calls, unless noted: active means hit-call score of the fitted dose curve at least 0.9, where 1 is the maximum; inactive means score below 0.9.

Columns and labels:
[1] = read-out: Nuclear factor erythroid 2-related factor 2 (Homo sapiens) (UniProt Q16236); assay: LTEA_HepaRG_NFE2L2: Life Technologies and Expression Analysis (LTEA) Assay for Nuclear factor erythroid 2-related factor 2 (NFE2L2) Transcription Factor using HepaRG (AID 2283527); conditions: mRNA level, 48 h; actives raise or lower the signal
Outline: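 NFE2L2 transcript level was read by qRT-PCR (housekeeping ACTB/GAPDH/POLR2A normalisation) after 48 h chemical treatment of HepaRG in serum-free induction medium. Duplicate 8-point half-log curves, top 100 uM, 0.5% DMSO vehicle; up- or down-regulation fitted against vehicle.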

[2] = read-out: succinate dehydrogenase complex iron sulfur subunit B (SDHB), SDHB (gene 6390); assay: LTEA_HepaRG_SDHB: Life Technologies and Expression Analysis (LTEA) Assay for succinate dehydrogenase complex iron sulfur subunit B (SDHB) using HepaRG (AID 2283528); conditions: mRNA level, 48 h; actives raise or lower the signal
Outline: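 HepaRG, 48 h exposure, 8-pt half-log series from 100 uM in 0.5% DMSO, duplicates. Readout: SDHB mRNA by Fluidigm qRT-PCR vs housekeeping genes; bidirectional fit relative to DMSO.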

[3] = read-out: Signal transducer and activator of transcription 3 (Homo sapiens) (UniProt P40763); assay: LTEA_HepaRG_STAT3: Life Technologies and Expression Analysis (LTEA) Assay for Signal transducer and activator of transcription (STAT3) using HepaRG (AID 2283529); conditions: mRNA level, 48 h; actives raise or lower the signal
Outline: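 STAT3 transcript quantified by qRT-PCR against three housekeeping genes (ACTB, GAPDH, POLR2A), fitted both directions relative to DMSO. HepaRG cultures exposed 48 h to eight half-log concentrations, top 100 uM, 0.5% DMSO, serum-free induction medium.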

[4] = read-out: solute carrier (SLCO1B1), SLCO1B1 (gene 10599); assay: LTEA_HepaRG_SLCO1B1: Life Technologies and Expression Analysis (LTEA) Assay for solute carrier (SLCO1B1) using HepaRG (AID 2283530); conditions: mRNA level, 48 h; actives raise or lower the signal
Outline: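 HepaRG, serum-free induction medium, 48 h dosing, 8-pt half-log from 100 uM, 0.5% DMSO vehicle, duplicates. Readout: SLCO1B1 mRNA, qRT-PCR, ACTB/GAPDH/POLR2A normalization; up or down fit vs DMSO.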

[5] = read-out: sulfotransferase 2A1 (SULT2A1), SULT2A1 (gene 6822); assay: LTEA_HepaRG_SULT2A1: Life Technologies and Expression Analysis (LTEA) Assay for sulfotransferase 2A1 (SULT2A1) using HepaRG (AID 2283531); conditions: mRNA level, 48 h; actives raise or lower the signal
Outline: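 Transcript levels of SULT2A1, quantified by qRT-PCR and normalized to three housekeeping genes, serve as the readout. Human HepaRG cultures receive test chemicals for 48 h at up to 100 uM in half-log steps, with 0.5% DMSO vehicle.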

[6] = read-out: Transforming Growth Factor (TGFA), TGFA (gene 7039); assay: LTEA_HepaRG_TGFA: Life Technologies and Expression Analysis (LTEA) Assay for Transforming Growth Factor (TGFA) using HepaRG (AID 2283532); conditions: mRNA level, 48 h; actives raise or lower the signal
Outline: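 TGFA transcript quantified by qRT-PCR (Fluidigm arrays) against three housekeeping genes, after 48 hours chemical treatment of HepaRG cells. Top concentration 100 uM with half-log dilutions, 8 points, duplicates, 0.5% DMSO.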

[7] = read-out: Transforming Growth Factor (TGFB1), TGFB1 (gene 7040); assay: LTEA_HepaRG_TGFB1: Life Technologies and Expression Analysis (LTEA) Assay for Transforming Growth Factor (TGFB1) Transporter using HepaRG (AID 2283533); conditions: mRNA level, 48 h; actives raise or lower the signal
Outline: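 HepaRG, 48 h post-plating, switched to serum-free induction medium; chemicals 100 uM top, half-log, 8 pts, 0.5% DMSO, dup; 48 h exposure; RNA → Fluidigm TaqMan qRT-PCR; norm ACTB/GAPDH/POLR2A; bidirectional fit vs DMSO.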

[8] = read-out: Tumor necrosis factor receptor 1 (TNFRSF1A), TNFRSF1A (gene 7132); assay: LTEA_HepaRG_TNFRSF1A: Life Technologies and Expression Analysis (LTEA) Assay for Tumor necrosis factor receptor 1 (TNFRSF1A) using HepaRG (AID 2283535); conditions: mRNA level, 48 h; actives raise or lower the signal
Outline: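 Read-out is TNFRSF1A transcript level by TaqMan qRT-PCR, normalized to three housekeeping genes, scored as gain or loss of signal versus 0.5% DMSO. Human HepaRG cells received test chemicals for 48 h at up to 100 uM (half-log series).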

[9] = read-out: Thyroid Hormone Responsive (THRSP), THRSP (gene 7069); assay: LTEA_HepaRG_THRSP: Life Technologies and Expression Analysis (LTEA) Assay for Thyroid Hormone Responsive (THRSP) using HepaRG (AID 2283536); conditions: mRNA level, 48 h; actives raise or lower the signal
Outline: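 THRSP transcript quantified by Fluidigm qRT-PCR against three housekeeping genes after 48 h chemical exposure of HepaRG cells in serum-free induction medium; eight-point half-log series, top 100 uM, 0.5% DMSO vehicle, duplicate wells.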

[10] = read-out: Cellular tumor antigen p53 (Homo sapiens) (UniProt P04637); assay: LTEA_HepaRG_TP53: Life Technologies and Expression Analysis (LTEA) Assay for Tumor Protein P53 (TP53) using HepaRG (AID 2283537); conditions: mRNA level, 48 h; actives raise or lower the signal
Outline: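 HepaRG, 48 h exposure, top 100 uM, half-log 8-point, 0.5% DMSO vehicle, duplicates. Read: TP53 mRNA by TaqMan qRT-PCR, normalised to ACTB/GAPDH/POLR2A; bidirectional fit vs DMSO.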

[11] = read-out: UDP glucuronosyltransferase (UGT1A1), UGT1A1 (gene 54658); assay: LTEA_HepaRG_UGT1A1: Life Technologies and Expression Analysis (LTEA) Assay for UDP glucuronosyltransferase (UGT1A1) using HepaRG (AID 2283538); conditions: mRNA level, 48 h; actives raise or lower the signal
Outline: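 HepaRG, 48 h chemical exposure (top 100 uM, half-log 8-pt, 0.5% DMSO vehicle), duplicate wells; qRT-PCR (TaqMan, Fluidigm array) for UGT1A1 mRNA, housekeeping-normalized; bidirectional curve fit vs DMSO baseline.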

[12] = read-out: UDP glucuronosyltransferase (UGT1A6), UGT1A6 (gene 54578); assay: LTEA_HepaRG_UGT1A6: Life Technologies and Expression Analysis (LTEA) Assay for UDP glucuronosyltransferase (UGT1A6) using HepaRG (AID 2283539); conditions: mRNA level, 48 h; actives raise or lower the signal
Outline: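 HepaRG, 48 h post-plating switch to serum-free induction medium; chemical 48 h, 100 uM top, half-log x8, duplicate, 0.5% DMSO. Phenobarbital 1mM induction control. UGT1A6 mRNA by TaqMan qRT-PCR; gain/loss fit vs DMSO.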

[13] = read-out: X-box binding protein 1 (XBP1), XBP1 (gene 7494); assay: LTEA_HepaRG_XBP1: Life Technologies and Expression Analysis (LTEA) Assay for X-box binding protein 1 (XBP1) using HepaRG (AID 2283540); conditions: mRNA level, 48 h; actives raise or lower the signal
Outline: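 Transcript levels of XBP1, measured by qRT-PCR and normalised to three housekeeping genes, were fitted bidirectionally relative to 0.5% DMSO controls. Human HepaRG cells received eight-point half-log dilutions from 100 uM for 48 h.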

[14] = LTEA_HepaRG_LDH_cytotoxicity: Cytotoxicity Assessment in the Life Technologies and Expression Analysis (LTEA) Assay (AID 2283563; active means hit-call score of the fitted dose curve at least 0.9, where 1 is the maximum;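 on AC50: LDH activity released into spent culture medium as a marker of cell death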)
Outline: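 Cells were thawed and plated for 48 h. Medium was then replaced with serum-free induction medium. Chemicals (8 half-log points, maximum 100 uM, 0.5% DMSO) were added in duplicate for 48 h, after which spent medium was assayed for LDH.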

[15] = ATG_XTT_Cytotoxicity: Cytotoxicity Assessment in the Attagene TRANS-FACTORIAL HepG2 Assay (AID 2283584; active means hit-call score of the fitted dose curve at least 0.9, where 1 is the maximum)
Outline: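 Cells: human HepG2, transiently transfected with MRTU reporter constructs. Exposure 24 h. Readout: XTT, cell number. Baseline/neg ctrl DMSO; loss-of-signal scored.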

[16] = TOX21_p53_BLA_p2_viability: Viability Assessment in the Tox21 HCT-116 p53 Agonism Beta-lactamase Assay, Phase 2 (AID 2283591; active means hit-call score of the fitted dose curve at least 0.9, where 1 is the maximum;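 further: compound exposure lasted 16 h at 37 °C; actives lower the ATP signal meaning cytotoxicity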)
Outline: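 Cytotoxicity readout: CellTiter-Glo ATP luminescence, 30 min at room temperature, after the beta-lactamase read. Cells were HCT116 exposed 16 h at 37C to compounds pin-transferred at 217-fold dilution from DMSO stocks.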

[17] = biological target: Cellular tumor antigen p53 (Homo sapiens) (UniProt P04637); assay: TOX21_p53_BLA_p2_ratio: Tox21 HCT-116 p53 Agonism Beta-lactamase Assay, Ratio, Phase 2 (AID 2283592; active means hit-call score of the fitted dose curve at least 0.9, where 1 is the maximum)
Outline: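 Plated HCT116 p53-bla cells (4000/well) received compound after 5 h, then 16 h at 37C/5% CO2. CCF4-AM added, 2 h RT. Ratio of 460 to 530 nm emission taken as the p53 reporter signal.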

[18] = TOX21_p53_BLA_p3_viability: Viability Assessment in the Tox21 HCT-116 p53 Agonism Beta-lactamase Assay, Phase 3 (AID 2283593; active means hit-call score of the fitted dose curve at least 0.9, where 1 is the maximum;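 further: cells exposed to compound for 16 h before reading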)
Outline: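 Cellular ATP was quantified by CellTiter-Glo luminescence, read after 30 min at room temperature. Beforehand, HCT116 cells (4000/well) received compound 5 h post-seeding, 217-fold diluted from DMSO, then incubated 16 h at 37C.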

[19] = biological target: Cellular tumor antigen p53 (Homo sapiens) (UniProt P04637); assay: TOX21_p53_BLA_p3_ratio: Tox21 HCT-116 p53 Agonism Beta-lactamase Assay, Ratio, Phase 3 (AID 2283596; active means hit-call score of the fitted dose curve at least 0.9, where 1 is the maximum)
Outline: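 Cells were seeded at 4000/well, rested 5 h at 37C, then dosed with DMSO compound solutions (217-fold dilution) for 16 h. CCF4-AM substrate was loaded for 2 h at room temperature, and the 460/530 nm emission ratio was fitted for gain of signal versus DMSO.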

[20] = read-out: TIMP1, TIMP1 (gene 7076); assay: LTEA_HepaRG_TIMP1: Life Technologies and Expression Analysis (LTEA) Assay for TIMP1 using HepaRG (AID 2283534); conditions: mRNA level, 48 h; actives raise or lower the signal
Outline: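 Readout is TIMP1 mRNA level measured by qRT-PCR and normalized to three housekeeping genes. Human HepaRG cells were treated for 48 h in duplicate at eight concentrations up to 100 uM (0.5% DMSO); gain or loss fitted against DMSO.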

Measured: AC50

Sequence of Nuclear factor erythroid 2-related factor 2 (Homo sapiens) (Q16236 whole entry, looked up): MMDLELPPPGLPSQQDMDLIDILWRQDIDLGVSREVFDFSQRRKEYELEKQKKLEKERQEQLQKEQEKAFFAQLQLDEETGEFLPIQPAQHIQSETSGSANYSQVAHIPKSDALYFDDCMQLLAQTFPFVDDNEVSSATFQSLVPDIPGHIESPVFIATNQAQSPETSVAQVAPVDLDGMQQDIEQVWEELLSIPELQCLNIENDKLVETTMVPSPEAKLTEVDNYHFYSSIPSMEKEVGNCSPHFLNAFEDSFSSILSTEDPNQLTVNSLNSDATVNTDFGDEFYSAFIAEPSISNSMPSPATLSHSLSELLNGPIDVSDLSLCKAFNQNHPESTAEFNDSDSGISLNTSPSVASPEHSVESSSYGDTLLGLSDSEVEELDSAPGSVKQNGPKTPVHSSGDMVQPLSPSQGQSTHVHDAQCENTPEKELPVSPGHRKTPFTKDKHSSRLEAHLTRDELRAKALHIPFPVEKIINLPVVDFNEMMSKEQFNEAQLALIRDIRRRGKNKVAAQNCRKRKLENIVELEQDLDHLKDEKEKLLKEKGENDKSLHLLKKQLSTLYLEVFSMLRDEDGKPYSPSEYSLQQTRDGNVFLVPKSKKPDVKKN
Sequence of Cellular tumor antigen p53 (Homo sapiens) (P04637 whole entry, looked up): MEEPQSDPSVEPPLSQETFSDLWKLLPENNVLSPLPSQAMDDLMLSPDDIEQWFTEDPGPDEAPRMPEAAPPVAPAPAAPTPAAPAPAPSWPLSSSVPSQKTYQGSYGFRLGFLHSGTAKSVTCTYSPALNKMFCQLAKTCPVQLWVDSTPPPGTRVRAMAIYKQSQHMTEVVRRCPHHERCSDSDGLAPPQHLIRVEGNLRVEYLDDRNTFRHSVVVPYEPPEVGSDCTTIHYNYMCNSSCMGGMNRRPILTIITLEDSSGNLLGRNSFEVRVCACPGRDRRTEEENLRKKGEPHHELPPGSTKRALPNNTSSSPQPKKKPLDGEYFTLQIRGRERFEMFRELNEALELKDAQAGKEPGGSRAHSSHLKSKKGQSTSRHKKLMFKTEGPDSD
Sequence of Signal transducer and activator of transcription 3 (Homo sapiens) (P40763 whole entry, looked up): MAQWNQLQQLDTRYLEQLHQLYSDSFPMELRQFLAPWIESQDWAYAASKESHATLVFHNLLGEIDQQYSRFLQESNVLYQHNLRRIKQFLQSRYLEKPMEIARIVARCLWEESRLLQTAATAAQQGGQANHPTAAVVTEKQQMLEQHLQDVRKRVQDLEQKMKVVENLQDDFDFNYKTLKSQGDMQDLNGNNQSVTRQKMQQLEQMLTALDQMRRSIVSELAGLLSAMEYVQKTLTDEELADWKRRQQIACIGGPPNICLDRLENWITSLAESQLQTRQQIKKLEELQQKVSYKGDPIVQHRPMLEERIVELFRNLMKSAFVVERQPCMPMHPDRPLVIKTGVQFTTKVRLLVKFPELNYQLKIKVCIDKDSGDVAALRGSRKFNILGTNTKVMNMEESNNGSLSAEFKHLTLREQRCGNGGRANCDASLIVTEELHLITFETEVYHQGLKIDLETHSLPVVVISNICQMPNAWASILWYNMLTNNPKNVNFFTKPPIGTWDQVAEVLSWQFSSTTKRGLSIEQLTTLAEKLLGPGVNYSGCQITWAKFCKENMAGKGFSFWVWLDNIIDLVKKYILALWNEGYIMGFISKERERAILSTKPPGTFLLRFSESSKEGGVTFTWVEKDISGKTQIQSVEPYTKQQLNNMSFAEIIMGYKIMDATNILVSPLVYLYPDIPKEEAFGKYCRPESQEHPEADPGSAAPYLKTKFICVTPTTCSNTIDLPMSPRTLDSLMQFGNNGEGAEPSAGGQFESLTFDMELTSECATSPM

CC1=C(/C=C/C(C)=C/C=C/C(C)=C/CO)C(C)(C)CCC1
active: [5] 52.2 µM | [11] 41.5 µM
not listed: [20]
inactive: all other assays above

CC(C)(C)c1cc(O)c(C(C)(C)C)cc1O
inactive: [1] | [2] | [3] | [6] | [7] | [13] | [16] | [18]
active: [4] 79.1 µM | [5] 90.9 µM | [20] 50 µM | [8] 78.3 µM | [9] 78.9 µM | [10] 86.7 µM | [11] 89.2 µM | [14] 73.5 µM | [17] 80.1 µM | [19] 71.6 µM

CCCCN(CCCC)CCCC
not listed: [18] | [20]
inactive: all other assays above

CCOc1ccc2c(c1)C(C)=CC(C)(C)N2
active: [11] 1.61 µM
not listed: [12] | [15]
inactive: all other assays above

CN[C@H]1CC[C@@H](c2ccc(Cl)c(Cl)c2)c2ccc(S(N)(=O)=O)cc21
inactive: [2] | [4] | [6] | [7] | [8] | [9] | [13]
active: [1] 81.5 µM | [3] 50 µM | [5] 87.6 µM | [10] 87.6 µM | [11] 37 µM | [12] 74.2 µM | [14] 36.9 µM | [16] 78.4 µM | [17] 87 µM | [18] 71.7 µM | [19] 86.1 µM

CCCCCCCCCCO
not listed: [18] | [20]
inactive: all other assays above

COc1cc(-c2nc(NC(=O)c3cc4cc(C)cc(C)c4n3CC(=O)O)sc2CCC2CCCCC2)c(OC)cc1Cl
inactive: [1]
active: [2] 13.4 µM | [3] 19.3 µM | [4] 6.78 µM | [5] 6.35 µM | [6] 60.3 µM | [7] 12.1 µM | [20] 4.26 µM | [8] 6.91 µM | [9] 6.89 µM | [10] 24.6 µM | [11] 7.32 µM | [13] 19.6 µM | [14] 9.05 µM | [16] 1.65 µM | [17] 2.2 µM | [18] 5.1 µM | [19] 7.74 µM
